In all, about 33,000 sequences were measured (“e-score”: median about -0.05, highest 2% from about 0.38 on). For the sample, the highest values were picked, then their nearest neighbours and some sequences at random.

The target of this assay is T1, SIX1-Q177R homeodomain (human, UniProt Q15475 108-198, Q177R).
T1 sequence: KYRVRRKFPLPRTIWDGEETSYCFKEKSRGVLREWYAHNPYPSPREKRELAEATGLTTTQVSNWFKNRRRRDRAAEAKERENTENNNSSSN
Put plainly: universal protein binding microarray; Universal all-10-mer PBM (8x60K, AMADID 030236), 300 nM GST-tagged protein, Alexa Fluor 488 anti-GST; buffer, salt, pH and temperature not stated (as in Berger); high values mean tight binding. Conditions: protein: ivt; tags: N-terminal GST; dsDNA, one strand shown. In a few lines: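 Homeodomains fused to GST were made by in vitro transcription/translation and measured by anti-GST western blot with a recombinant GST standard curve. At 300 nM final concentration, they were applied in duplicate to universal 'all 10-mer' protein binding microarrays (8×60K format).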
In the case of CACCACGC, the binding signal stood at 0.2817 ± 0.00156 E-score.

As to ACTACACA, the binding signal amounted to 0.265 ± 0.0483 E-score.

In the case of CATCCGGG, the binding signal was determined as 0.156 ± 0.00322 E-score.

Take CTCGTACA: the binding signal is 0.17 ± 0.0125 E-score.

AGCGGGTA: the binding signal was 0.158 ± 0.0257 E-score.

As to CACTCCAA, the binding signal was 0.161 ± 0.0414 E-score.

As for AAGACACA, the binding signal was found to be 0.174 ± 0.0361 E-score.

Consider ACCCCAAA, for which the binding signal was found to be 0.205 ± 0.0372 E-score.

As to GACACGAA, the binding signal was determined as 0.331 ± 0.0274 E-score.

As for GACACCAC, the binding signal stood at 0.489 ± 0.00507 E-score.

Regarding CACTCACC, the binding signal amounted to 0.242 ± 0.0149 E-score.

On to GGAGTAGA, for which the binding signal turned out to be 0.2198 ± 0.000615 E-score.

In the case of CCGGGGTA, the binding signal worked out at 0.284 ± 0.00939 E-score.

Regarding ACCCCAAC, the binding signal amounted to 0.237 ± 0.00988 E-score.

On to GCAGCACC, for which the binding signal came out at 0.219 ± 0.0401 E-score.

Consider ACTAACAC, for which the binding signal was found to be 0.427 ± 0.0173 E-score.

In the case of CACGAGTA, the binding signal worked out at 0.167 ± 0.0394 E-score.

On to AGTGTGAC, for which the binding signal was found to be 0.359 ± 0.00684 E-score.

For the sequence AGTATCAG, the binding signal amounted to 0.266 ± 0.0112 E-score.

For the sequence TATCAACA, the binding signal turned out to be 0.288 ± 0.0159 E-score.

With ACCCTCTC, the binding signal was 0.164 ± 0.0166 E-score.

In the case of GCGTGTTA, the binding signal came to 0.387 ± 0.0267 E-score.

With AAACCCAG, the binding signal was 0.219 ± 0.0117 E-score.

For the sequence AACACCTT, the binding signal worked out at 0.452 ± 0.0164 E-score.

Regarding CCCCTGAG, the binding signal turned out to be 0.16 ± 0.00444 E-score.

For the sequence ATACCAAC, the binding signal was determined as 0.163 ± 0.00749 E-score.

For the sequence GGGGGTAA, the binding signal was determined as 0.354 ± 0.0195 E-score.

As for ACTCCGCA, the binding signal came to 0.225 ± 0.0283 E-score.

GCAGTGTA: the binding signal was 0.415 ± 0.0107 E-score.

With AGCGCGGG, the binding signal amounted to 0.2629 ± 0.0007 E-score.

For GGGTATAC, the binding signal amounted to 0.262 ± 0.00267 E-score.

For AATGACTC, the binding signal worked out at 0.245 ± 0.00746 E-score.

Consider TACACGAA, for which the binding signal is 0.3773 ± 0.000856 E-score.

Regarding ATGTACCC, the binding signal is 0.19 ± 0.00303 E-score.

Regarding AGTGTCCA, the binding signal was determined as 0.348 ± 0.00804 E-score.

For the sequence ATCGTGTA, the binding signal amounted to 0.403 ± 0.0236 E-score.

With CCCCTCCG, the binding signal stood at 0.2736 ± 0.00272 E-score.

In the case of ACGTGTCT, the binding signal worked out at 0.337 ± 0.00126 E-score.

As for CCGTGGTA, the binding signal amounted to 0.166 ± 0.0401 E-score.

CGCGACAC: the binding signal was 0.4355 ± 0.00314 E-score.

Take GATACCGC: the binding signal turned out to be 0.293 ± 0.00845 E-score.

Take AACGGACA: the binding signal stood at 0.278 ± 0.00733 E-score.

In the case of ATACCACC, the binding signal is 0.25 ± 0.00441 E-score.

Take GGTGTCAC: the binding signal stood at 0.4915 ± 0.00356 E-score.

CGGTACAC: the binding signal came out at 0.4352 ± 0.00226 E-score.

Turning to AGATACAC, the binding signal was 0.424 ± 0.0151 E-score.

Consider CCCCCGGC, for which the binding signal was found to be 0.2104 ± 0.00182 E-score.

With GGTATACC, the binding signal was 0.303 ± 0.0126 E-score.

As to CACACTAC, the binding signal is 0.2973 ± 0.00215 E-score.

Take AGAAACGG: the binding signal came to 0.152 ± 0.0193 E-score.

For the sequence ATCGGGCA, the binding signal was found to be 0.195 ± 0.0164 E-score.

For the sequence CGGTGTGC, the binding signal was determined as 0.381 ± 0.0324 E-score.

As to CTACACGC, the binding signal amounted to 0.4033 ± 0.000742 E-score.

Regarding ACTCGGAC, the binding signal came to 0.179 ± 0.0406 E-score.

Turning to ATACCGAC, the binding signal came out at 0.173 ± 0.0172 E-score.

Turning to CCGTGCTC, the binding signal stood at 0.226 ± 0.0264 E-score.

Consider CACACACC, for which the binding signal came to 0.389 ± 0.0305 E-score.

For ATACGGGG, the binding signal was 0.171 ± 0.0145 E-score.

Take ACTCCCTC: the binding signal is 0.156 ± 0.0128 E-score.

Consider CGTGTGAA, for which the binding signal was found to be 0.302 ± 0.00315 E-score.

With CTGGTGCA, the binding signal came to 0.234 ± 0.0234 E-score.

For ATACACGA, the binding signal was determined as 0.38 ± 0.00658 E-score.

On to ATTGAGTG, for which the binding signal was 0.18 ± 0.0318 E-score.

Turning to TAGAGTCA, the binding signal worked out at 0.196 ± 0.0118 E-score.

CACCTTTC: the binding signal was 0.195 ± 0.00584 E-score.

Consider ACGGGTGC, for which the binding signal is 0.237 ± 0.00406 E-score.

Take ATTAGGTG: the binding signal turned out to be 0.296 ± 0.00518 E-score.

AAACACTG: the binding signal is 0.344 ± 0.0208 E-score.

With ACCGCGGT, the binding signal amounted to 0.187 ± 0.0496 E-score.

Turning to ACAGGGTG, the binding signal was determined as 0.222 ± 0.00416 E-score.

Regarding GGCGGGTA, the binding signal was found to be 0.214 ± 0.0165 E-score.

On to GGGACCCC, for which the binding signal is 0.211 ± 0.0329 E-score.

For CACCTTAA, the binding signal was 0.172 ± 0.0487 E-score.

GGTGCACA: the binding signal is 0.268 ± 0.0361 E-score.

Consider GTATCAAC, for which the binding signal was found to be 0.256 ± 0.0174 E-score.

For the sequence ACTTCTAC, the binding signal amounted to 0.182 ± 0.0104 E-score.

Regarding CCGATCCA, the binding signal came to 0.188 ± 0.0051 E-score.

Take GAGTACAC: the binding signal worked out at 0.4362 ± 0.00255 E-score.

As for AGTAACCC, the binding signal worked out at 0.201 ± 0.0162 E-score.

As for CATTACAC, the binding signal came out at 0.452 ± 0.0182 E-score.

As for ACACCTAC, the binding signal is 0.4555 ± 0.00215 E-score.

As to CTACACTC, the binding signal worked out at 0.412 ± 0.0145 E-score.

CCCAAACA: the binding signal amounted to 0.208 ± 0.0371 E-score.

As for AGGGTGGG, the binding signal was 0.176 ± 0.00829 E-score.

In the case of CCGGATAC, the binding signal came out at 0.262 ± 0.00585 E-score.

With AACACGTG, the binding signal came out at 0.371 ± 0.00902 E-score.

Consider AACCCCGA, for which the binding signal came out at 0.232 ± 0.0298 E-score.

For the origin of these results see PMC10668032, “Altered binding affinity of SIX1-Q177R correlates with enhanced WNT5A and WNT pathway effector expression in Wilms tumor”.
